# Compounds without any hit were thinned out: in the full panel of roughly 83,000, 20% have a hit.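 Step 1: grow cells in 96-well plates. Step 2: add test compound at a single concentration. Step 3: incubate 48 h. Step 4: record percent growth.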 Values without a mark were called inactive. The source made the active and inactive calls. How the source made its calls: active means growth percent below 10; inactive means the rest.
# How the values were obtained:
# Assay in all cases: NCI-60 one-dose screen, 48 h (100 = growth as untreated, 0 = no growth, -100 = all killed)
# Conditions in all cases: 10 µM unless noted
# SK-MEL-2 melanoma = tested on: SK-MEL-2 melanoma
# EKVX NSCLC = tested on: EKVX NSCLC
# SN12C renal = tested on: SN12C renal
# UO-31 renal = tested on: UO-31 renal
# TK-10 renal = tested on: TK-10 renal
# ACHN renal = tested on: ACHN renal
# CAKI-1 renal = tested on: CAKI-1 renal
# A498 renal = tested on: A498 renal
# CCRF-CEM leukemia = tested on: CCRF-CEM leukemia
# MOLT-4 leukemia = tested on: MOLT-4 leukemia
# SR leukemia = tested on: SR leukemia
# RPMI-8226 leukemia = tested on: RPMI-8226 leukemia
# OVCAR-8 ovarian = tested on: OVCAR-8 ovarian
# OVCAR-4 ovarian = tested on: OVCAR-4 ovarian
# SK-OV-3 ovarian = tested on: SK-OV-3 ovarian
# IGROV1 ovarian = tested on: IGROV1 ovarian
# OVCAR-3 ovarian = tested on: OVCAR-3 ovarian
# HS 578T breast = tested on: HS 578T breast
# NCI/ADR-RES ovarian = tested on: NCI/ADR-RES ovarian
# OVCAR-5 ovarian = tested on: OVCAR-5 ovarian
SMILES,growth (SK-MEL-2 melanoma),growth (EKVX NSCLC),growth (SN12C renal),growth (UO-31 renal),growth (TK-10 renal),growth (ACHN renal),growth (CAKI-1 renal),growth (A498 renal),growth (CCRF-CEM leukemia),growth (MOLT-4 leukemia),growth (SR leukemia),growth (RPMI-8226 leukemia),growth (OVCAR-8 ovarian),growth (OVCAR-4 ovarian),growth (SK-OV-3 ovarian),growth (IGROV1 ovarian),growth (OVCAR-3 ovarian),growth (HS 578T breast),growth (NCI/ADR-RES ovarian),growth (OVCAR-5 ovarian)
COc1ccccc1N(C(C)=O)C1=C(Cl)C(=O)c2ccccc2C1=O,-38.2% (active),10.1%,16%,11.4%,-6.2% (active),-29.5% (active),10.6%,36.2%,-16.9% (active),10.9%,-13.9% (active),-19.2% (active),19.1%,22.4%,17.6%,13.8%,-23.3% (active),42.7%,0.618% (active),–
COC(=O)/C=C1/SC(=Nc2ccc([N+](=O)[O-])cc2)N(CCc2c[nH]c3ccc(O)cc23)C1=O,39.7%,64.7%,45.8%,53.5%,85.2%,53.4%,71.4%,80.5%,10.9%,10.9%,-22.5% (active),8.49% (active),38.4%,45.1%,61.3%,–,50.9%,47.5%,43.9%,–
CNC1=C([N+](=O)[O-])C(c2ccc(OC)cc2)C(C#N)=C(c2cccs2)O1 (configuration not stated),119%,104%,105%,80.6%,124%,109%,94.2%,117%,108%,101%,112%,111%,103%,100%,110%,108%,99.4%,106%,107%,–
COC(=O)CC[C@@H]1O[C@@H](c2ccc(F)cc2)[C@@H](O)[C@H]1O,109%,104%,109%,94%,101%,101%,96.8%,112%,107%,105%,96.6%,101%,112%,–,101%,113%,104%,94.1%,104%,90.2%
CSc1nc(C)c([N+](=O)[O-])c(N)n1,109%,102%,99.1%,98%,89.4%,112%,98.4%,101%,62.5%,93.4%,96.3%,78.4%,100%,104%,85.1%,110%,114%,104%,102%,–
COc1ccc(-c2ccc(-c3ccc(C(=N)N)nc3)s2)cc1Cl,102%,56.4%,-81.7% (active),-94.8% (active),94.5%,-96.2% (active),-90.2% (active),88.2%,-49% (active),-49.3% (active),-7.17% (active),-45.4% (active),-28.5% (active),-79.5% (active),97.1%,-87.8% (active),-90.6% (active),-48.3% (active),37.7%,–
CCOC(=O)c1c(C)nc2ccccc2c1/C=C/c1ccccc1,71.7%,63.6%,88.3%,60.7%,92.5%,72.7%,59.5%,76%,45.8%,23.6%,60.3%,42.2%,53.8%,–,91.5%,75%,79.6%,94.8%,24.8%,97%
O=S(=O)(Oc1ccc(Br)cc1)c1ccc(Cl)cc1,116%,95.7%,105%,82.3%,84.1%,117%,105%,86.6%,97%,85.1%,98.3%,99.7%,106%,98.9%,108%,98.8%,98.3%,104%,96.2%,–
Cc1ccc(/C=C/C(=O)Nc2ncc(Cc3ccc(F)cc3)s2)o1,46.9%,48.5%,66.3%,40.4%,61.9%,56.3%,35.4%,27.3%,45.1%,35%,18.9%,54.2%,77.6%,–,64.6%,54.1%,–,49.2%,55.7%,64.1%
COc1ccc(N2CCC(=S)NC2=S)cc1,115%,104%,98%,84.3%,96%,104%,85%,108%,102%,98.9%,112%,103%,99.1%,–,116%,105%,103%,105%,103%,104%
O=C(CCCCCCN1CC(=O)N2[C@H](c3ccc(Cl)cc3)c3[nH]c4ccccc4c3C[C@@H]2C1=O)NO,66.1%,65.7%,63.1%,57.9%,55.8%,84.4%,65.2%,78.9%,25.7%,4.87% (active),21.6%,24.5%,51.8%,74.3%,62.9%,33.5%,56.5%,63.7%,90.2%,–
Cc1c(Cl)cccc1C(=O)Nc1nc2c(s1)CN(C(=O)c1ccc(C(F)(F)F)cc1)CC2,49.9%,49.5%,30%,44.4%,64.5%,25.3%,22.7%,-20.1% (active),16.5%,21.8%,21.3%,10.6%,10.1%,–,36.4%,17.9%,0.113% (active),26.8%,5.22% (active),57.5%
O=C(Cn1nnc2ccccc21)N/N=C/c1c[nH]c2ccccc12,38.4%,62.4%,45.9%,52.4%,64.7%,64.1%,45.7%,60.4%,47.7%,29.9%,18.3%,45%,44.8%,82%,65.7%,54.1%,22.4%,57.5%,47.6%,–
Cc1nnc(-c2ccc3c(c2)nc(/C=C/c2ccccc2)n3C2CCCCC2)o1,82%,86.8%,90.1%,58.2%,104%,54.7%,112%,97.8%,53.8%,43.4%,46%,44.3%,80.2%,–,64.8%,–,75.4%,90.3%,85.2%,125%
CCNc1ccc(-c2nc3ccccc3n3cccc23)cc1,87.9%,71%,78%,51.6%,82.7%,73.9%,57%,62.5%,68.2%,71.2%,76.4%,85.2%,80.9%,–,72.4%,64%,78.7%,78.6%,80.6%,71%

# From PubChem BioAssay (NCI)
